Test results reported in PubChem BioAssay (EPA / NIEHS).
Inconclusive results are not listed. Activity calls are given as the source filed them. The calls were made as follows, unless noted: active = hit-call score of the fitted dose curve at least 0.9, where 1 is the maximum; inactive = score below 0.9.

Key:
[1] = biological target: Nuclear respiratory factor 1 (Homo sapiens) (UniProt Q16656); test: ATG_NRF1_CIS: Attagene CIS-FACTORIAL HepG2 Assay for human Nuclear Respiratory Factor 1 (NRF1) Orphan Gene (AID 2282987); details: HepG2 NRF1 cis-element reporter, Attagene multiplex; actives raise or lower the signal
Outline: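 Endogenous NRF1-driven reporter transcription measured in transiently transfected human HepG2 liver cells. Readout: reporter mRNA by RT-PCR and capillary electrophoresis with fluorescence detection, 24 h post-dosing. Gain or loss of signal fitted relative to DMSO baseline.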

[2] = ATG_NFI_CIS: Attagene CIS-FACTORIAL HepG2 Assay for human Nuclear Factor I (NFI) (AID 2282989); details: HepG2 cis-regulatory reporter, NFI response element transcription; actives raise or lower the signal
Outline: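 Reporter transcription driven by endogenous transcription factors in HepG2 cells; 24 h treatment. Quantitation by labelled RT-PCR fragments on capillary electrophoresis, gain- or loss-of-signal relative to DMSO.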

[3] = biological target: Myc proto-oncogene protein (Homo sapiens) (UniProt P01106); test: ATG_Myc_CIS: Attagene CIS-FACTORIAL HepG2 Assay for human Myelocytomatosis (Myc) Proto-Oncogene Transcription Factor (AID 2282990); details: HepG2, Attagene cis-reporter transcription factor activity; actives raise or lower the signal
Outline: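 Fluorescence intensity of reporter-specific cDNA fragments, separated by capillary electrophoresis, gives the signal. Transfected HepG2 cells carrying cis-promoter reporter constructs are incubated with compound for 24 h; DMSO serves as baseline.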

[4] = ATG_NF_kB_CIS: Attagene CIS-FACTORIAL HepG2 Assay for human Nuclear Factor Kappa B (NF-kB) (AID 2282991); details: HepG2 Attagene cis-factorial NF-kB reporter mRNA; actives raise or lower the signal
Outline: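 Read-out: reporter transcript levels quantified by RT-PCR plus capillary electrophoresis of 6-FAM-labelled, HpaI-cut fragments. Transfected HepG2 cells, 24 h compound exposure, endogenous NF-kB-driven cis element; gain or loss scored versus DMSO.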

[5] = ATG_NRF2_ARE_CIS: Attagene CIS-FACTORIAL HepG2 Assay for human Nuclear Factor Erythroid 2 Related Factor 2 (NFR2) response to Antioxidant Response Elements (ARE) (AID 2282992); details: HepG2 Attagene ARE/NRF2 reporter, transcription factor activity; actives raise or lower the signal
Outline: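 Multiplexed reporter mRNA profiling in HepG2 after a 24 h chemical exposure. Curves fitted in both directions relative to DMSO negative control.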

[6] = ATG_Oct_MLP_CIS: Attagene CIS-FACTORIAL HepG2 Assay for human Octamer-Binding Transcription Factor (Oct) (AID 2282993); details: HepG2 Attagene cis-factorial Oct reporter, mRNA; actives raise or lower the signal
Outline: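 Transfected HepG2 cells, 24 h treatment. Reporter mRNA quantified by RT-PCR–capillary electrophoresis; bidirectional fitting against DMSO.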

[7] = biological target: Cellular tumor antigen p53 (Homo sapiens) (UniProt P04637); test: ATG_p53_CIS: Attagene CIS-FACTORIAL HepG2 Assay for human p53 Transcription Factor (AID 2282994); details: HepG2 p53 cis-element reporter, Attagene mRNA; actives raise or lower the signal
Outline: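 Multiplexed reporter mRNA assay in human HepG2 liver cells; cis-regulated units report endogenous factor activity. Values come from bidirectional curve fitting against DMSO negative control after 24 h treatment.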

[8] = biological target: Retinoic acid receptor alpha (Homo sapiens) (UniProt P10276); test: ATG_RARa_TRANS: Attagene TRANS-FACTORIAL HepG2 Assay for human Retinoic Acid Receptor alpha (RARa) (AID 2283005; active = hit-call score of the fitted dose curve at least 0.9, where 1 is the maximum)
Outline: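 HepG2 transiently transfected with multiplex GAL4-UAS reporter units including a human RARa–GAL4 chimera; 24 h compound exposure. Reporter mRNA quantified by RT-PCR, 6-FAM labeling and capillary electrophoresis; gain of signal versus DMSO.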

[9] = biological target: Peroxisome proliferator-activated receptor gamma (Homo sapiens) (UniProt P37231); test: ATG_PPARg_TRANS: Attagene TRANS-FACTORIAL HepG2 Assay for human Peroxisome Proliferator-activated Receptor-gamma (PPARg) (AID 2283007; active = hit-call score of the fitted dose curve at least 0.9, where 1 is the maximum)
Outline: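 Read-out: reporter mRNA induction, detected by fluorescence after RT-PCR and capillary electrophoresis. Transiently transfected human HepG2 liver cells carrying a chimeric NR-Gal4 construct were dosed for 24 h; activity was fitted upward relative to DMSO.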

[10] = biological target: Nuclear receptor subfamily 1 group I member 2 (Homo sapiens) (UniProt O75469); test: ATG_PXR_TRANS: Attagene TRANS-FACTORIAL HepG2 Assay for human Pregnane X Receptor (PXR) (AID 2283008; active = hit-call score of the fitted dose curve at least 0.9, where 1 is the maximum)
Outline: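 Measures mRNA induction of a GAL4-UAS-driven reporter in human HepG2 cells transiently expressing PXR fused to Gal4, following 24 h treatment. DMSO served as negative control and baseline.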

[11] = biological target: human Retinoic Acid Receptor gamma (RARg), RARG (gene 5916) (UniProt P13631); test: ATG_RARg_TRANS: Attagene TRANS-FACTORIAL HepG2 Assay for human Retinoic Acid Receptor gamma (RARg) (AID 2283009; active = hit-call score of the fitted dose curve at least 0.9, where 1 is the maximum)
Outline: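 HepG2 cells transiently transfected with multiplexed reporter units expressing chimeric RARg-GAL4 and GAL4-UAS-driven reporters; 24 h compound exposure. Reporter mRNA quantified by RT-PCR with fluorescent labelling and capillary electrophoresis; gain-of-signal fitted relative to DMSO baseline.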

[12] = BSK_3C_TissueFactor: BioMAP Diversity Plus: 3C Assay for Tissue Factor Biomarker Activity (AID 2282997); details: BioMAP 3C HUVEC, tissue factor biomarker readout; actives raise or lower the signal
Outline: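 Dosing of human umbilical vein endothelial cells preceded a 24 h incubation. Tissue Factor was then read by ELISA, with increases and decreases both scored relative to DMSO controls.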

[13] = BSK_3C_uPAR: BioMAP Diversity Plus: 3C Assay for Urokinase-type plasminogen activator receptor (uPAR) Biomarker Activity (AID 2282998); details: BioMAP 3C HUVEC, uPAR biomarker ELISA; actives raise or lower the signal
Outline: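 Readout: ELISA for surface uPAR. System: human umbilical vein endothelial primary cells, 24 h after chemical exposure. Analysis: bidirectional fit, DMSO baseline.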

[14] = BSK_3C_VCAM1: BioMAP Diversity Plus: 3C Assay for Vascular cell adhesion molecule 1 (VCAM1) Biomarker Activity (AID 2282999); details: BioMAP 3C HUVEC, VCAM1 ELISA, cytokine-stimulated; actives raise or lower the signal
Outline: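 Human umbilical vein endothelial cells (3C system), biomarker read by ELISA 24 h after dosing; bidirectional fit against DMSO baseline. Cytotoxicity tracked by SRB total-protein staining in parallel cultures at biomarker time.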

[15] = BSK_4H_Eotaxin3: BioMAP Diversity Plus: 4H Assay for Eotaxin 3 Biomarker Activity (AID 2283000); details: primary human endothelial cells (HUVEC); actives raise or lower the signal;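 also: CCL26 protein level quantified by ELISA in parallel with SRB cytotoxicity check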
Outline: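 Human umbilical vein endothelial cells (BSK_4H system) dosed with test chemical; Eotaxin-3 (CCL26) measured by ELISA 24 h after dosing. Bidirectional curve fitting relative to DMSO negative control as baseline.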

[16] = biological target: human Peroxisome Proliferator-activated Receptor alpha (PPARa), PPARA (gene 5465) (UniProt Q07869); test: ATG_PPARa_TRANS: Attagene TRANS-FACTORIAL HepG2 Assay for human Peroxisome Proliferator-activated Receptor alpha (PPARa) (AID 2283001; active = hit-call score of the fitted dose curve at least 0.9, where 1 is the maximum)
Outline: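 Measures transcriptional activity of an exogenous chimeric PPARa-Gal4 protein in transiently transfected HepG2 cells after 24 h dosing. Reporter mRNA quantified via RT-PCR and capillary electrophoresis; DMSO served as negative control.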

[17] = biological target: human Peroxisome Proliferator-activated Receptor delta (PPARd), PPARD (gene 5467) (UniProt Q03181); test: ATG_PPARd_TRANS: Attagene TRANS-FACTORIAL HepG2 Assay for human Peroxisome Proliferator-activated Receptor delta (PPARd) (AID 2283002; active = hit-call score of the fitted dose curve at least 0.9, where 1 is the maximum)
Outline: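 Fluorescence from capillary electrophoresis of labelled RT-PCR reporter fragments gives the signal; DMSO sets baseline. Cells: HepG2 transiently carrying GAL4-UAS reporter units plus chimeric nuclear receptor-Gal4 proteins, exposed to chemicals for 24 h.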

[18] = read-out: Intercellular Adhesion Molecule 1 (ICAM1), ICAM1 (gene 3383); test: BSK_3C_ICAM1: BioMAP Diversity Plus: 3C Assay for Intercellular Adhesion Molecule 1 (ICAM1) Biomarker Activity (AID 2283003); details: primary human endothelial cells (HUVEC); actives raise or lower the signal
Outline: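 Primary human umbilical vein endothelial cells in the BioMAP 3C system were exposed to chemicals for 24 h, then ICAM-1 was quantified by ELISA. Activity was fitted bidirectionally against the DMSO negative control baseline.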

[19] = biological target: human Retinoic Acid Receptor beta (RARb), RARB (gene 5915) (UniProt P10826); test: ATG_RARb_TRANS: Attagene TRANS-FACTORIAL HepG2 Assay for human Retinoic Acid Receptor beta (AID 2283004; active = hit-call score of the fitted dose curve at least 0.9, where 1 is the maximum)
Outline: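 Induction of reporter mRNA from a chimeric RARb-Gal4 construct was measured by RT-PCR, FAM labelling, HpaI digestion and capillary electrophoresis. Measurements followed 24 h compound treatment of transiently transfected human HepG2 liver cells, with DMSO as baseline.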

[20] = BSK_3C_Proliferation: Cell Proliferation Assessment in the BioMAP Diversity Plus: 3C Assay (AID 2283006); details: primary human endothelial cells (HUVEC)
Outline: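 Human umbilical vein endothelial cells were grown sub-confluent and exposed to chemical for 48 h, then fixed with 10% TCA and stained with 0.1% sulforhodamine B; absorbance at 560 nm gave relative cell number, fitted bidirectionally against DMSO baseline.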

Measured: AC50

Chain of Nuclear receptor subfamily 1 group I member 2 (Homo sapiens) (O75469 whole entry, looked up, the tested form may be a part): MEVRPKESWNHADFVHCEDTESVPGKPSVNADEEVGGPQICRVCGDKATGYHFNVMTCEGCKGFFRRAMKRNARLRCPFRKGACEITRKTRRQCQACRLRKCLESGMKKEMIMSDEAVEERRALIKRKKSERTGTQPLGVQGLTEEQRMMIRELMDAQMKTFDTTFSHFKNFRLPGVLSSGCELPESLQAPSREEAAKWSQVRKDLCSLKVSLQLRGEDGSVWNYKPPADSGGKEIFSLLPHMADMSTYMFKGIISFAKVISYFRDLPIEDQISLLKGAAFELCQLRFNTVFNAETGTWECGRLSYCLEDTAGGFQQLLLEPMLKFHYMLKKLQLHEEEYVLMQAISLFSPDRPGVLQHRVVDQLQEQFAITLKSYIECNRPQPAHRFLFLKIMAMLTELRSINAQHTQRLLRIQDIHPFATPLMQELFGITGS
Chain of Myc proto-oncogene protein (Homo sapiens) (P01106 whole entry, looked up, the tested form may be a part): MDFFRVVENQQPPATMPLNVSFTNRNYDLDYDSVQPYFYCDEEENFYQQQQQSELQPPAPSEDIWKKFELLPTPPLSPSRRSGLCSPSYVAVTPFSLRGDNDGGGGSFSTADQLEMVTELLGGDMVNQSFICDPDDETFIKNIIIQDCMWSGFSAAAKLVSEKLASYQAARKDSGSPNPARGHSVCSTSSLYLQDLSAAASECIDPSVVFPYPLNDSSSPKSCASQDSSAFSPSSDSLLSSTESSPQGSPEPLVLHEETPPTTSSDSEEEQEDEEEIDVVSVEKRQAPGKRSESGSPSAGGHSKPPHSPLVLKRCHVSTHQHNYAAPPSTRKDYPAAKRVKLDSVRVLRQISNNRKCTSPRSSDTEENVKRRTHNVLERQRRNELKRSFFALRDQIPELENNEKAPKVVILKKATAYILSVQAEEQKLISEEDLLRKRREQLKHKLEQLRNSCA
Chain of human Peroxisome Proliferator-activated Receptor alpha (PPARa), PPARA (gene 5465) (Q07869 whole entry, looked up, the tested form may be a part): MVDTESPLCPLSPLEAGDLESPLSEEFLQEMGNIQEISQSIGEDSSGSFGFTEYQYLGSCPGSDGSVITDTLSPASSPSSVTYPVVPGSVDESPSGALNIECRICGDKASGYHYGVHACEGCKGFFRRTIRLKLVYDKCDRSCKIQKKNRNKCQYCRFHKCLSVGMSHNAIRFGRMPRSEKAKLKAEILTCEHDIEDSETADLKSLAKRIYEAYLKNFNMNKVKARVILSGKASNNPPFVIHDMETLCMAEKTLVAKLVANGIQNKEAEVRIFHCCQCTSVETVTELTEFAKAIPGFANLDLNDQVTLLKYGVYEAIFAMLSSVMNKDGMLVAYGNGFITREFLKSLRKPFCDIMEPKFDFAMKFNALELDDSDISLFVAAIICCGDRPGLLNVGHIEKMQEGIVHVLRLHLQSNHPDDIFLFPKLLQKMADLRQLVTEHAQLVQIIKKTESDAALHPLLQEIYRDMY
Chain of Nuclear respiratory factor 1 (Homo sapiens) (Q16656 whole entry, looked up): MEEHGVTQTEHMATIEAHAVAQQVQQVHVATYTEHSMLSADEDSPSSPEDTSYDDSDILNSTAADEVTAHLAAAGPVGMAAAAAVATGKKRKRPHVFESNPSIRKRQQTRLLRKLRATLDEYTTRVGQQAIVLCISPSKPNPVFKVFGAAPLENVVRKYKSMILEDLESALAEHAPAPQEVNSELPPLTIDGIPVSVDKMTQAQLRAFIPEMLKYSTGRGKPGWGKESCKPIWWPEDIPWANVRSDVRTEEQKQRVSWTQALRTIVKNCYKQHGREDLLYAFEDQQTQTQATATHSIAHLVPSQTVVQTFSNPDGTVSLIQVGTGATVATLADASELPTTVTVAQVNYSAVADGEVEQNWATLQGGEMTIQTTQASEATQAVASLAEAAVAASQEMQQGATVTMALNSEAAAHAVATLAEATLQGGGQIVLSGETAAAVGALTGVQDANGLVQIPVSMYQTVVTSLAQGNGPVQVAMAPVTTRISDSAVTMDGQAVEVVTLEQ
Chain of Peroxisome proliferator-activated receptor gamma (Homo sapiens) (P37231 whole entry, looked up, the tested form may be a part): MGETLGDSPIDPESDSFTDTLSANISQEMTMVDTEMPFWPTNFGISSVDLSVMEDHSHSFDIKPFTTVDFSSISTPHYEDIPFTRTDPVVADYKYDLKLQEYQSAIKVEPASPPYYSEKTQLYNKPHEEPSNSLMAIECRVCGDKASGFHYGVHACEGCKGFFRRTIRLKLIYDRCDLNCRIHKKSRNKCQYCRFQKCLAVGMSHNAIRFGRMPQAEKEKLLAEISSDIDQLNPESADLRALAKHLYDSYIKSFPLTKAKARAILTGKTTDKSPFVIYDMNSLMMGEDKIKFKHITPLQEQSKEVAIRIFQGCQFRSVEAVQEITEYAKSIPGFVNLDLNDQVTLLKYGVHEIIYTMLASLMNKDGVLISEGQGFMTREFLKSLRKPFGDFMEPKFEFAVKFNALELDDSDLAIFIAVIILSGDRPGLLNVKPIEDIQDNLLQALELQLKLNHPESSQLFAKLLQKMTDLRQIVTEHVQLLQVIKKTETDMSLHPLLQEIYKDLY
Chain of Retinoic acid receptor alpha (Homo sapiens) (P10276 whole entry, looked up, the tested form may be a part): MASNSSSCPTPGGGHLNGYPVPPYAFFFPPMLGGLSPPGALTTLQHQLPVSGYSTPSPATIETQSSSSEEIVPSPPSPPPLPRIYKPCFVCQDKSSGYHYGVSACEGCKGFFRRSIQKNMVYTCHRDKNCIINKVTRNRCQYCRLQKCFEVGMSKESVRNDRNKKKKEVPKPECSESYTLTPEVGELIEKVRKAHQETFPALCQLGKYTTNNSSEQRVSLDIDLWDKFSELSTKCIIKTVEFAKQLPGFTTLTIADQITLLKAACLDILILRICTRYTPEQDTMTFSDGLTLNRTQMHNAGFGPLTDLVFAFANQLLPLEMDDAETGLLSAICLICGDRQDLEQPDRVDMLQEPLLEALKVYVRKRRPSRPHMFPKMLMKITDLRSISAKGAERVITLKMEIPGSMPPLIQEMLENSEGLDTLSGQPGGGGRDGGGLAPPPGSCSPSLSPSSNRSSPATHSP
Chain of Cellular tumor antigen p53 (Homo sapiens) (P04637 whole entry, looked up): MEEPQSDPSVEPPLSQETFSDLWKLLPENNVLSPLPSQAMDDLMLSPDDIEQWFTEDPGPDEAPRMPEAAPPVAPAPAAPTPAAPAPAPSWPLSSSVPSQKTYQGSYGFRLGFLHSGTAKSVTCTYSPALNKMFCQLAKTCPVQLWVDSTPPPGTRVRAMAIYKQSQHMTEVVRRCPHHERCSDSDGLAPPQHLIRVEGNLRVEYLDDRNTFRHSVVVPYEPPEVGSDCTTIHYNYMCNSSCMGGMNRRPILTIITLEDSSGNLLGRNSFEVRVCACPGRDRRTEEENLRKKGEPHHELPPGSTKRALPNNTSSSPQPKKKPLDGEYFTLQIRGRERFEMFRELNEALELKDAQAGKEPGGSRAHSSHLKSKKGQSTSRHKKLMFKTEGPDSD
Chain of human Retinoic Acid Receptor beta (RARb), RARB (gene 5915) (P10826 whole entry, looked up, the tested form may be a part): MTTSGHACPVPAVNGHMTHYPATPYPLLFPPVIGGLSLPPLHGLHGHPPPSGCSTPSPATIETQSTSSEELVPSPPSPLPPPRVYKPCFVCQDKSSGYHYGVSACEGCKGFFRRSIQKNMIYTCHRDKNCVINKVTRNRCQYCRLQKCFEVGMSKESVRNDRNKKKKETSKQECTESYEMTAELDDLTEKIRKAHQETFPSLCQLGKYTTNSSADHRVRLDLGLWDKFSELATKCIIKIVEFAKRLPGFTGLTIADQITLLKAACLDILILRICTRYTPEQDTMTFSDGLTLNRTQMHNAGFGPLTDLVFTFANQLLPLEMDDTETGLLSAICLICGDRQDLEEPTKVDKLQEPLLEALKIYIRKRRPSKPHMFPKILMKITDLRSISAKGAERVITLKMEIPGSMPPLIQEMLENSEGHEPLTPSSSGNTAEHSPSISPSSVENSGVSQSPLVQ
Chain of human Retinoic Acid Receptor gamma (RARg), RARG (gene 5916) (P13631 whole entry, looked up, the tested form may be a part): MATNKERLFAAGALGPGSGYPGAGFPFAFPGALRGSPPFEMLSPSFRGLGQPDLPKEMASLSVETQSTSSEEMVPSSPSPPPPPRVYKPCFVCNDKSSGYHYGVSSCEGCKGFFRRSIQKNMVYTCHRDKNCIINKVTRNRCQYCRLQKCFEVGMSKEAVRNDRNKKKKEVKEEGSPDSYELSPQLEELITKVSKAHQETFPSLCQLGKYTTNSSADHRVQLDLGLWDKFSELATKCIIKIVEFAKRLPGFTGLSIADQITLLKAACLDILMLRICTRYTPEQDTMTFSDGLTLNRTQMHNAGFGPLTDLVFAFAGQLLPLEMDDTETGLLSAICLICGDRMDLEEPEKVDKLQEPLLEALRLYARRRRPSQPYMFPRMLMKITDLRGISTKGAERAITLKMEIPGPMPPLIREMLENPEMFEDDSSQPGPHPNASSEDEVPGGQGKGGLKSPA
Chain of human Peroxisome Proliferator-activated Receptor delta (PPARd), PPARD (gene 5467) (Q03181 whole entry, looked up, the tested form may be a part): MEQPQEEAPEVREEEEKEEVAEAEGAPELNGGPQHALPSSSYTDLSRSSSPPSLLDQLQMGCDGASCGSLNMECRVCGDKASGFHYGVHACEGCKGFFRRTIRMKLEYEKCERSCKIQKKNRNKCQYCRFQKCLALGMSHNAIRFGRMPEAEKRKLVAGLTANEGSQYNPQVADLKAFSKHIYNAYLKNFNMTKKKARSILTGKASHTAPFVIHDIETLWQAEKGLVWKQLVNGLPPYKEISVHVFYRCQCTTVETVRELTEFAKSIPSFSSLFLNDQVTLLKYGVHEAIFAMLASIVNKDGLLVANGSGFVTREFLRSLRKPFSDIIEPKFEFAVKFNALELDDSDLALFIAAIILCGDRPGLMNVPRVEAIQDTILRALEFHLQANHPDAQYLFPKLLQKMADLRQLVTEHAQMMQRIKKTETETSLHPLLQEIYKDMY

[Co]
inactive: [1] | [2] | [3] | [4] | [5] | [6] | [7] | [8] | [9] | [11]
active: [10] 22.1 µM

O=C(O)C(F)(F)C(F)(F)F
not listed: [7] | [11] | [19] | [20]
inactive: all other assays above

NC(=O)C(F)(F)C(F)(F)C(F)(F)C(F)(F)F
not listed: [7] | [8] | [11] | [14] | [17]
inactive: all other assays above
